# Results from PubChem BioAssay (EPA / NIEHS).
# The source made the active and inactive calls. How the source made its calls: active means hit-call score of the fitted dose curve at least 0.9, where 1 is the maximum; inactive means score below 0.9.
# Read-out: MicroRNA 122 (MIR122), gene 406906
# Experiment: LTEA_HepaRG_MIR122: Life Technologies and Expression Analysis (LTEA) Assay for MicroRNA 122 (MIR122) using HepaRG (AID 2283516)
# Settings: mRNA level, 48 h; actives raise or lower the signal
# Method: LTEA_HepaRG is a cell based, multiplexed-readout assay that uses HepaRG, a human liver cell line, with measurements taken at 48 hours after chemical dosing on a 96-well plate.LTEA_HepaRG_MIR122 is one of 102 assay component(s) measured in the LTEA HepaRG cell culture assay. It is a marker of MicroRNA.Data from the assay component LTEA_HepaRG_MIR122 was analyzed into 1 endpoint. This assay endpoint, LTEA_HepaRG_MIR122, was analyzed with bidirectional fitting relative to DMSO as the negative control and baseline of activity. Using a type of inducible reporter, measures of mRNA induction for gain or loss-of-signal activity can be used to understand regulation of transcription factor activity. To generalize the intended target to other relatable targets, this assay endpoint is annotated to the microrna intended target family, where the subfamily is post-transcriptional regulation.
# A total of 1060 chemcials from the ToxCast library were tested in eight-point concentration-response experiments. Cell culture and cytotoxicity assays were conducted at Thermo Fisher Scientific's Custom Services facility (Madison, WI). A single lot of human HepaRG cells (Thermo Fisher Scientific, Frederick, MD) was used for the cell culture experiments. 96-well format collagen type I coated plates of human HepaRG cells were prepared using established methods. Briefly, cryopreserved HepaRG cells were thawed, plated at a density of approximately 100,000 cells/well in HepaRG Thaw, Plate, and General Purpose media (HPRG770, Thermo Fisher Scientific), and incubated for 48 hours. 0.5% DMSO was selected as vehicle control to balance the requisite need of DMSO in HepaRG cultures to maintain differentiation (for example, baseline metabolism, proportions of hepatocytes vs. cholangiocytes), while enabling further hepatic receptor pathway activation (for example, PXR and CAR) in response to chemical exposure. 48 hours after plating, the culture medium was replaced with HepaRG Serum-Free Incudtion Media. Cells were exposed to each test chemical in duplicate and maintained in CO2 incubators for another 48 hours. Chemical plates were thawed to room temperature and 200x concentrations of treatment groups were prepared. 8-point conentration-reponse curves were made with the highest exposure at 100 uM, followed by half-log dilutions, all in 0.5% DMSO. Each test plate contained variouse controls, induction positive controls (1mM phenobarbital), cytotoxicity positive controls ([…] aflatoxin B1), vehicle controls (0.5% DMSO), and total lysis controls (0.5% DMSO). Cell morphology images were taken using an Essen IncuCyte FLR automated microscope, with six 96-well plates imaged in about 24 minutes. Images were captured and exported and JPEG files. Spent culture media was transfered to black-well plates for the LDH assay, and remaining media was sorted at -80 C for later use. Cells were treated with RLT buffer and frozen until shipped for gene expression analysis. Total RNA was isolated from the cell suspension in 75 uL of Buffer RLT (Qiagen, Germantown, MD 20874) by Quintiles/Expression Analysis (Durham, NC) using a custom isolation procedure. Total RNA from each plate well was transferred to a preamplification plate. Fluidigm's 96.96 Dynamic ArrayTM (Fluidigm, Amsterdam, the Netherlands) technology was used for gene expression analyses by quantitative reverse transcription polymerase chain reaction (qRT-PCR, performed by Quintiles/Expression Analysis, Durham, NC)89. Standard TaqManTM Assays (Applied Biosystems/ThermoFisher Scientific, Foster City, CA) were used to assess the expression of 93 genes selected based on their selectivity and sensitivity to important hepatic receptors known to be modulated by environmental chemicals; importance in human hepatocyte functionality; and hepatotoxicity. […]
SMILES,outcome,AC50
NCCO,inactive,–
O=C(OCCCCCOC(=O)c1ccccc1)c1ccccc1,–,0.449 µM (active)
CC(CO)OC(C)CO (stereo not given) (tested in a mixture with another compound),inactive,–
NC(=O)Cn1c(=O)cc(CCN2CCN(c3nccc4sccc34)CC2)c2ccc(F)cc21,inactive,–
CCc1c(C(=O)NN2CCCCC2)nn(-c2ccc(Cl)cc2Cl)c1-c1ccc(Br)cc1,–,29.8 µM (active)
COc1ccc(C)cc1N,inactive,–
CCOc1ccc2c(c1)C(C)=CC(C)(C)N2,inactive,–
Cc1ccc(N(C)C)cc1,inactive,–
CC(=O)OCCOCCOCCOC(C)=O,inactive,–
O=c1c(O)c(-c2ccc(O)c(O)c2)oc2cc(O)cc(O)c12,inactive,–
Nc1nc(N)c2nc(CNc3ccc(C(=O)N[C@@H](CCC(=O)O)C(=O)O)cc3)cnc2n1,inactive,–
C[C@]12C=CC(=O)C=C1CC[C@@H]1[C@@H]2C(=O)C[C@@]2(C)[C@H]1CC[C@]2(O)C(=O)CO,inactive,–
Oc1ccc2c(c1)OC[C@@H](N1CCC(O)(c3ccc(F)cc3)CC1)[C@H]2O,inactive,–
CC(=O)OC/C=C(\C)CCC=C(C)C,inactive,–
CN1CCN(Cc2cc(-c3ccc4[nH]c(=O)oc4c3)co2)[C@@H](c2ccc(F)cc2)C1,inactive,–
Oc1ccc2ccccc2c1N=Nc1ccccc1,–,9.92 µM (active)
Clc1cc(Cl)c(Cl)cc1Cl,inactive,–
C=CCOC(=O)c1ccccc1C(=O)OCC=C,inactive,–
CC(C)(C)c1cc(O)c(C(C)(C)C)cc1O,–,79.8 µM (active)
CCCCCCC(=O)OCC,inactive,–

SMILES,outcome,AC50
CCOC(=O)CCC(=O)OCC,inactive,–
CNCc1cc(F)ccc1Oc1ccc(Cl)c(Cl)c1,–,81.8 µM (active)
CCCCCCCC=O,inactive,–
COc1ccc2c(c1)c(CC(=O)O)c(C)n2C(=O)c1ccc(Cl)cc1,inactive,–
O=[N+]([O-])C(CO)(CO)CO,inactive,–
CCNc1cccc(C)c1,inactive,–
CCCCOC(=O)CCCCCCCCC(=O)OCCCC,inactive,–
CCCCN(CCCC)CCCC,inactive,–
Cc1cc(NC(=O)C(=O)O)cc(C)c1Oc1ccc(O)c2c1CCC2,inactive,–
CCOC(=O)C(C)(C)Oc1ccc(Cl)cc1,inactive,–
Cc1ccc(C)c(O)c1C,inactive,–
CC1=C(/C=C/C(C)=C/C=C/C(C)=C/CO)C(C)(C)CCC1,inactive,–
C[Si]1(C)O[Si](C)(C)O[Si](C)(C)O[Si](C)(C)O1,inactive,–
COc1cc(C=O)ccc1O,inactive,–
Nc1ccc(S(=O)(=O)c2ccc(N)cc2)cc1,inactive,–
Cc1ccc(C)c(C)c1,inactive,–
CCCCCCCCCCO,inactive,–
CCCCCCCCCCCCCCCC,inactive,–
COc1cc(S(=O)(=O)O)c(C)cc1N=Nc1c(O)ccc2cc(S(=O)(=O)O)ccc12,inactive,–
CC=Cc1ccc(O)c(OC)c1,inactive,–
